The source of these data is PubChem BioAssay (NCI).

What all share (experiment): NCI-60 one-dose screen, 48 h (100 = growth as untreated, 0 = no growth, -100 = all killed)
Common to all, as to settings: 10 µM unless noted

The test system of experiment [1] is NCI-H23 lung.
The subject of experiment [2] is NCI-H226 lung.
The test system of experiment [3] is NCI-H322M lung.
In experiment [4] the test system is HOP-62 NSCLC.
Experiment [5] deals with NCI-H460 lung.
Experiment [6] relates to HOP-92 NSCLC.
Experiment [7] relates to NCI-H522 lung.
The subject of experiment [8] is A549/ATCC NSCLC.
The subject of experiment [9] is 786-0 renal.
Experiment [10] relates to COLO 205 colon.

Compounds without any hit were thinned out: in the full panel of roughly 83,000, 20% have a hit.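 Treatment: one concentration, 48 hours, 96-well format. Scoring: percent growth, with anything below 10 considered active.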 A number with no mark means an inactive call. Calls of active or inactive are those of the source.

Regarding `COc1ccc(-c2cnnn2-c2nonc2-n2cccc2)cc1OC`, the growth in experiment [1] was 67.8%; in experiment [2] it was 88.8%; in [3], 96.8%; in [4], 55.8%; in [5], 40.7%; in experiment [6] it was 72%. Further, the growth in [7] was 27.4%; in experiment [8] it was 47.2%; in experiment [9], 88.3%; in experiment [10], 44.4%.

In the case of `CCN1C(=O)N(CC)C2C1NN=c1s/c(=C\c3cccnc3)c(=O)n12` (stereo not given), the growth was 44.5% in [1]; 49.7% in experiment [2]; 47.3% in experiment [3]; 53.4% in experiment [4]; 7.97% (active) in [5]; 101% in experiment [6]. In addition, the growth in [7] was 8.92% (active); in experiment [8] it was 27%; in experiment [9], 41.7%; in experiment [10], 12.3%.

Regarding `CC(C)(C)n1cc(-c2ccnc(NCCCNS(=O)(=O)c3ccc(F)cc3)c2)c(-c2cccc(O)c2)n1`, the growth in experiment [1] was 57.9%; in experiment [2], 51.2%; in [3] it was 60.5%; in experiment [4], 74%; in experiment [5], 18.3%; in experiment [6] it was 60.3%. Besides, the growth in experiment [7] is 39.1%; in [8] it was 40%; in experiment [9] it was 22.6%; in experiment [10], 13%.

On to `COc1ccc(CN2CCc3c(Sc4ccccc4)nc(N)nc3C2=O)c(OC)c1`, for which the growth in experiment [1] was 49%; in [2], 67.6%; in experiment [3], 67.9%; in experiment [4] it was 86.2%; in experiment [5], 64.6%; in experiment [6], -11.4% (active). In addition, the growth in [7] was 21.3%; in experiment [8], 60.5%; in [9] it was 62.4%; in [10], 80.2%.

`CCCCCCCCCCCCNC(=O)[C@H]1CSC(c2cc(Br)cs2)N1` (stereo not given in full): the growth in [1] was 18.1%; in experiment [2], 10.4%; in experiment [3], 54%; in experiment [4] it was -97.5% (active); in [5], -48.4% (active); in experiment [6] it was 61.7%. Moreover, the growth in [7] was -1.62% (active); in [8] it was 71%; in experiment [9], 38.3%; in experiment [10], 108%.

As for `CCCCCCCCCCCCCCCCCCNC(=O)[C@H]1CSC(c2ccc(OC)cc2O)N1` (stereo not given in full), the growth in [1] is 83.3%; in experiment [2], 90.4%; in experiment [3] it was 67.5%; in experiment [4], 63.9%; in experiment [5], 13.4%; in [6], 66%. Besides, the growth is 65.8% in experiment [7], 73.8% in experiment [8], 82.2% in experiment [9] and 97.1% in experiment [10].

Take `O=[N+]([O-])c1cnc(Sc2ccncn2)s1`: the growth in experiment [1] was 77%; in [2], 110%; in experiment [3], 99.1%; in [4], 92%; in experiment [5], 97.3%; in experiment [6], -64.9% (active). The growth in experiment [7] was -79.1% (active); in [8] it was 95.9%; in [9], 93.1%; in [10] it was -77.4% (active).

`C=C(C)[C@@H]1C[C@@H]2Cc3cc(F)ccc3N1O2`: the growth is 96.6% in experiment [1]; 99.1% in [2]; 104% in [3]; 94.4% in experiment [4]; 102% in [5]; 56.1% in experiment [6]. Besides, the growth is 91.3% in experiment [7], 97.9% in experiment [8], 103% in experiment [9] and 106% in experiment [10].

Turning to `O=S(=O)(NCCNc1nccc(-c2c(-c3ccc(F)cc3)nc3sccn23)n1)c1ccc(F)cc1`, the growth in [1] was 78.7%; in experiment [2], 72.8%; in experiment [3], 77.4%; in experiment [4], 84.4%; in experiment [5], 48.6%; in [6] it was 82.7%. In addition, the growth in experiment [7] was 89.6%; in experiment [8] it was 49.3%; in experiment [9], 73.7%; in [10], 58.8%.

In the case of `COc1cc(-c2nn(C(=O)NS(=O)(=O)c3ccccc3)cc2-c2ccncc2)ccc1Cl`, the growth in [1] was 88.1%; in experiment [2], 66.9%; in experiment [3], 97.2%; in experiment [4] it was 58.9%; in experiment [5], 103%; in experiment [6], 28.3%. The growth was 77% in experiment [7], 71.9% in experiment [8], 71.4% in experiment [9] and 70.6% in experiment [10].

Take `COc1ccc(S(=O)(=O)NCCCNc2nccc(-c3c(-c4cccc([N+](=O)[O-])c4)nc4sccn34)n2)cc1`: the growth in experiment [1] was 47.3%; in [2], 34.8%; in experiment [3] it was 67.6%; in experiment [4], 61%; in experiment [5], 44.4%; in [6], 82.1%. Further, the growth was 32.4% in experiment [7], 52.2% in experiment [8], 66.6% in experiment [9] and 36.4% in experiment [10].

On to `S=C(S)NCCc1c[nH]c2ccccc12`, for which the growth in experiment [1] was 99%; in [2], 66.5%; in [3] it was 99.9%; in [4], 106%; in experiment [5] it was 103%; in [6], 99.2%. Besides, the growth in [7] is 79.8%; in experiment [8], 99.4%; in experiment [9] it was 100%; in [10], 125%.

As to `CC(C)(C)OC(=O)NCCc1ccc(N=C=S)cc1`, the growth in experiment [1] is 81.4%; in experiment [2], 99.1%; in [3], 86.9%; in [4], 70.1%; in [5], 82.2%; in [6] it was 39.4%. The growth in experiment [7] is 16.1%; in experiment [8], 77.4%; in experiment [9], 80%; in experiment [10], 72.4%.

Regarding `COc1cc(/C=C/c2cc(/C=C/c3ccc(O)c(OC)c3)n(C(N)=O)n2)ccc1O`, the growth was -4% (active) in [1]; 11.9% in experiment [2]; -1.78% (active) in experiment [3]; -3.02% (active) in [4]; 0.571% (active) in experiment [5]; -42.8% (active) in experiment [6]. For the same compound, the growth is -21.2% (active) in [7], 3.16% (active) in experiment [8], -45.8% (active) in experiment [9] and -37.7% (active) in experiment [10].
